# In PubChem BioAssay AID1224897 (Sanford-Burnham Center for Chemical Genomics, 2016):
# The other results are listed elsewhere or left out. The source made the active and inactive calls. How the calls were made is not given here.
# Molecular target: Hepatocyte nuclear factor 4-alpha (Homo sapiens) (UniProt P41235)
# Assay: HNF4-alpha DNA association modulation retest – biochemical, fluorescence polarization, FITC-DNA, confirmation (AID 1224897)
# Conditions: HNF4A-FITC DNA binding, 1 h, at 12.5 µM, hits give high values
# Sequence of Hepatocyte nuclear factor 4-alpha (Homo sapiens) (P41235 whole entry, looked up): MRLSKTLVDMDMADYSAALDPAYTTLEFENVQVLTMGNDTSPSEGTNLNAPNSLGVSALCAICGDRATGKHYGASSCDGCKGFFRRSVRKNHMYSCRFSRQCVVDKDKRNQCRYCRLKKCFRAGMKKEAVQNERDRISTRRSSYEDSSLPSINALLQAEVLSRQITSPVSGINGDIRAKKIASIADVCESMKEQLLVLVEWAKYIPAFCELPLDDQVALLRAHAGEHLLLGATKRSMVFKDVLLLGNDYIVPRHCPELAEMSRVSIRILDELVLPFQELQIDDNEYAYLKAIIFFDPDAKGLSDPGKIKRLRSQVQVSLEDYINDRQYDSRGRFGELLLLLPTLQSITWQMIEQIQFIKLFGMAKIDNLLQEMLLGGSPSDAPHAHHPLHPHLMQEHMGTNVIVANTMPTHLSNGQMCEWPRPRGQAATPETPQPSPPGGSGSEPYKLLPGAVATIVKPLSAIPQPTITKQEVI
structure (smiles),measurement,value
COc1ccccc1N=Nc1c(O)[nH]c(=S)[nH]c1=O,activity change,112% (active)
